Assay [1] in a line: qHTS of pediatric cancer cell lines to identify multiple opportunities for drug repurposing: Primary screen for control Hh wild type fibroblast cells (AID 1347106). Further: nearly all actives have a fitted effect of over 55% in size. The method in brief: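 Cells (500-1,000/well) in growth media were settled 5 h at 37 degrees C, then given compounds for 48 h. Viability was read as CellTiter-Glo luminescence. Primary runs used MIPE at 11 points (0.78 nM-46 µM) and NPC at 8 points (0.59 nM-46 µM); follow-ups used 11 points.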
Background: Quantitative high-throughput screening tests each substance at several concentrations.

A short description of assay [2]: qHTS of pediatric cancer cell lines to identify multiple opportunities for drug repurposing: Primary screen for Rh30 cells (AID 1347107). Further: nearly all actives have a fitted effect of over 75% in size. In outline:
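Viability after 48 h compound treatment at 37C, 500-1,000 cells/well, read as ATP luminescence with CellTiter-Glo. Primary screens used 11-point (MIPE, 0.78 nM-46 µM) or 8-point (NPC, 0.59 nM-46 µM) final concentrations; follow-up screens used 11-point dilutions.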

Assay [3] in a line: qHTS of pediatric cancer cell lines to identify multiple opportunities for drug repurposing: Primary screen for Rh41 cells (AID 1347108). Further: nearly all actives have a fitted effect of over 70% in size. In outline:
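Readout: CellTiter-Glo luminescence, 48 h treatment. Controls DMSO (neutral) and bortezomib 2.3 µM final (positive). Potency and efficacy taken from primary-screen concentration-response curves.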

Molecules are shown by their SMILES. Results filed as inconclusive are left out. Unmarked numbers belong to inactive results. Activity calls are given as the source filed them. The call rests on the fitted dose curve; in most records, active means well fitted curve in the direction sought with a large enough effect; inconclusive means small, poorly fitted or top-dose-only effect, or another doubt; inactive means no such curve, though single readings can be large; an effect the other way counts as inactive or inconclusive.
Potency means the concentration at half of the fitted maximal effect.

`CCCCCCCCCC(=O)N[C@@H](Cc1c[nH]c2ccccc12)C(=O)N[C@H](CC(N)=O)C(=O)N[C@@H](CC(=O)O)C(=O)N[C@@H]1C(=O)NCC(=O)N[C@@H](CCCN)C(=O)N[C@@H](CC(=O)O)C(=O)N[C@H](C)C(=O)N[C@@H](CC(=O)O)C(=O)NCC(=O)N[C@H](CO)C(=O)N[C@@H]([C@@H](C)CC(=O)O)C(=O)N[C@@H](CC(=O)c2ccccc2N)C(=O)O[C@@H]1C`: the Potency entry in assay [1], in assay [2] and in assay [3] was “inactive” throughout.
In the case of `CC(=O)SC[C@@H](C)C(=O)N1CCC[C@H]1C(=O)N[C@@H](Cc1ccccc1)C(=O)O`, the Potency result in assay [1], in assay [2] and in assay [3] was “inactive” throughout.
`CC(C)c1noc(N2CCC(COc3ccc(-c4ccc(S(C)(=O)=O)cc4)nc3)CC2)n1`: the Potency entry in assay [1] and in assay [2] was “inactive” each time.
Regarding `O=C(c1cncc(Br)c1)N1CCC(N2CCCC2)CC1`, the Potency entry in assay [1] and in assay [2] was “inactive” each time.
As for `CC[C@H](CO)Nc1nc(NCc2ccccc2)c2ncn(C(C)C)c2n1`, in assay [1], the Potency result was “inactive”.
Still for that read-out and setting: in the case of `CC(=O)Nc1sc2c(c1-c1nc3ccccc3s1)CNC2` it was “inactive”.
Consider `CN(C)c1nc(Cc2ccc(NC(=O)c3ccc4ccccc4c3)cc2)nc(Cl)c1CC(=O)O`, for which the Potency entry in assay [1], in assay [2] and in assay [3] was “inactive” each time.
Regarding `O=C(CCCCCCNC(=O)c1cnc(N(c2ccccc2)c2ccccc2)nc1)NO`, the Potency result in assay [1] was “inactive”. In addition, the Potency in assay [2] is 14.8 µM (active); in assay [3], 9.35 µM (active).
Turning to `O=C(Nc1nc2cccc(-c3ccc(CN4CCS(=O)(=O)CC4)cc3)n2n1)C1CC1`, the Potency result in assay [1] is “inactive”.
As for `COc1cc2ncnc(Nc3ccc(F)c(Cl)c3)c2cc1NC(=O)C=CCN1CCCCC1`, the Potency entry in assay [1] is “inactive”.
As to `Cc1cc(Nc2cc(N3CCN(C)CC3)nc(C=Cc3ccccc3)n2)n[nH]1`, the Potency in assay [1] was 38.2 µM (active); in assay [2] it was 34 µM (active); in assay [3], 10.8 µM (active).
The corresponding values for `CN1c2cc(O)c(N=NC(N)=O)cc2CC1S(=O)(=O)O` (stereo unspecified) are “inactive”, “inactive” and “inactive”.
In the case of `CC(C)c1ccc(Cn2ccc3c4c(N)nc(NC5CC5)nc4ccc32)cc1`, in assay [1], the Potency entry is “inactive”. Further, the Potency was 18.7 µM (active) in assay [2] and 3.72 µM (active) in assay [3].
As to `COc1cc(C(=O)NS(=O)(=O)c2ccccc2C)ccc1Cc1cn(C)c2ccc(NC(=O)OC3CCCC3)cc12`, in assay [1], the Potency entry was “inactive”.
With `COc1cc2c(Oc3ccc4[nH]c(C)cc4c3F)ncnc2cc1OCCCN1CCCC1`, the Potency in assay [1] is 26.4 µM (active); in assay [2], 23.5 µM (active); in assay [3], 18.7 µM (active).
Consider `CCCCCN(CCC12CC3CC(CC(C3)C1)C2)C(=O)NCCCc1ccncc1`, for which the Potency result in assay [1] and in assay [2] was “inactive” in each case.
Consider `COc1ccc2c(c1)CC[C@@H](CN(C)CC(=O)O)[C@H]2c1ccccc1`, for which the Potency entry in assay [1] and in assay [2] was “inactive” throughout. For the same compound, the Potency in assay [3] was 5.9 µM (active).
For `C[C@]12CC[C@H](O)CC1=CCC1C2CC[C@]2(C)C(n3cnc4ccccc43)=CCC12` (stereo partly specified), the Potency result in assay [1] and in assay [2] was “inactive” each time.
`Cc1cccc(C=NNc2cc(N3CCOCC3)nc(OCCc3ccccn3)n2)c1`: the Potency entry in assay [1] is “inactive”.
As for `CC(=O)c1c(C)c2cnc(Nc3ccc(N4CCNCC4)cn3)nc2n(C2CCCC2)c1=O`, the Potency entry in assay [1] is “inactive”.
Consider `COc1cc(C)c(Sc2cnc(NC(=O)c3ccc(CNC(C)C(C)C)cc3)s2)cc1C(=O)N1CCN(C(C)=O)CC1` (stereo unspecified), for which, in assay [1], the Potency result was “inactive”. The figures for the Potency in assay [2] and in assay [3] were 8.33 µM (active) and 2.64 µM (active), respectively.
With `COc1cc2ncn(-c3cc(OCc4ccccc4C(F)(F)F)c(C(N)=O)s3)c2cc1OC`, the Potency in assay [1] is 18.7 µM (active).
Turning to `CCN1CCN(CC(=O)Nc2ccc(-c3cccc4c(=O)cc(N5CCOCC5)oc34)c3sc4ccccc4c23)CC1`, in assay [1], the Potency result was “inactive”. Further, the Potency was 10.5 µM (active) in assay [2] and 1.66 µM (active) in assay [3].
With `Cn1cc(-c2[nH]c3cc(NC(=O)[C@H](N)C4CCCCC4)cc4c3c2C=NNC4=O)cn1`, the Potency entry in assay [1] was “inactive”.
With `O=C(NCCS(=O)(=O)c1ccc(C(F)(F)F)cn1)c1ccc(Cl)cc1`, the Potency entry in assay [1] and in assay [2] was “inactive” throughout.
For `CCOc1ccccc1OCCNC(C)Cc1ccc(OC)c(S(N)(=O)=O)c1` (stereo unspecified), the Potency entry in assay [1], in assay [2] and in assay [3] was “inactive” throughout.
For `COc1cc(C(C)C)c2c(c1)S(=O)(=O)N(COc1cc(=O)n3cccc(OCCN4CCCCC4)c3n1)C2=O`, the Potency result in assay [1] and in assay [2] was “inactive” throughout.
For the compound `COc1c(N2C[C@@H]3CCCN[C@H]3C2)c(F)cc2c(=O)c(C(=O)O)cn(C3CC3)c12`, the Potency entry in assay [1], in assay [2] and in assay [3] was “inactive” throughout.
Take `Cn1cc(-c2ccncc2)c(-c2ccc(OCc3ccc4ccccc4n3)cc2)n1`: in assay [1], the Potency entry is “inactive”.

Values taken from PubChem BioAssay (NCATS).
